HSF-1 act: HSF-1 activators, primary screen, NIH3T3-HGL cells, MG132 stress, luminescence, single point; NIH3T3-HGL HSF-1 luciferase reporter, 8 h; 100% = twice DMSO control signal; activation, % at 9 µM; 300,000 compounds, 1.7% hits; AID 504408, 2011;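 active means mean replicate activation of at least 50% with a set share of replicates each reaching 50%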;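 further: 0% = median of the neutral control wells and 100% = twice that signal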
HSF1 inh: HSF1 inhibitors in luciferase reporter cells, primary screen, cell-based, NIH3T3, luminescence; NIH3T3-HGL HSE-luciferase, MG132-induced, luminescence 8 h; active compounds read low; activity change, negative = inhibition, % at 7.5 µM (by protocol); 300,000 compounds, 0.77% hits; AID 2098, 2009;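 active means more than half of replicate wells show activity change below -50%, luminescence cut by over half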;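 further: luciferase reports HSF-1 transcriptional activity via heat shock element; 0% = median of DMSO wells and -100% = zero luminescence signal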
GAA850 FXN act: FXN promoter activators, primary screen, cell-based, luciferase luminescence, HEK293 lucGAA850. 360,000 compounds, 0.56% hits. activation, % at 6 µM. AID 540364, 2011. HEK293 lucGAA850 FXN promoter luciferase reporter, 24 h; percent of 10 µM SAHA response;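 active means activation above the average of all compounds screened plus 3 SD, cutoff fixed separately per campaign, cut at about 7.5% in these data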;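 further: 0% = DMSO wells and 100% = 10 µM SAHA wells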
AHR activator: AHR activators, primary screen, cell-based, luminescence, luciferase reporter, human | activation, % at 5 µM | AHR-responsive luciferase reporter cells | 320,000 compounds, 2.5% hits; in the data active means activation above about 47%;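 further: 0% = vehicle wells and 100% = reference agonist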
An asterisk follows results filed as active. The list is not random: actives were taken first. Their share in the collection is about 4.6%.

Cc1ccn(S(=O)(=O)c2ccc(C(C)(C)C)cc2)n1 was read as HSF-1 act 9.1, HSF1 inh -3.5, GAA850 FXN act 1.9 and AHR activator 3.7.
For CCn1c2ccccc2c2cc(NC(=O)c3cc(C)on3)ccc21 the results were HSF-1 act -2.8, HSF1 inh -6.7, GAA850 FXN act 0.4 and AHR activator 53.4*.
Screening Cc1cccc(C(=O)NNC(=O)CCn2nnc3ccccc32)c1 returned HSF-1 act 88.8*, HSF1 inh 33.4, GAA850 FXN act -1.1 and AHR activator 0.5.
Screening Cc1cc(Nc2ccccc2F)n2nc(C)nc2n1 returned HSF-1 act -5.7, HSF1 inh -8.9, GAA850 FXN act -1.0 and AHR activator 3.0.
`CCCn1c(N)c(C(=O)CSc2nc3ccccc3c(=O)n2Cc2ccccc2)c(=O)[nH]c1=O` gave HSF-1 act -88.7, HSF1 inh -84.4*, GAA850 FXN act -0.2 and AHR activator 0.7.
Screening Cc1cc(C(F)(F)F)c2sc(N)nc2n1 returned HSF-1 act 12.2, HSF1 inh 2.2, GAA850 FXN act 1.1 and AHR activator 14.2.
For CSc1nsc(NC(=O)Cc2ccccc2)n1 the results were HSF-1 act 13.8, HSF1 inh 2.7, GAA850 FXN act 3.6 and AHR activator 4.7.
`COc1cc(/C=C/C(=O)NC(C)C2CC3CCC2C3)cc(OC)c1OC` (configuration not stated) gave HSF-1 act -90.9, HSF1 inh -88.2*, GAA850 FXN act -0.6 and AHR activator 12.5.
Screening NC(=O)c1cc2ccccc2o/c1=N/NC(=O)c1cccs1 returned HSF-1 act 16.6, HSF1 inh 4.6, GAA850 FXN act -1.4 and AHR activator 28.3.
For COc1cc(/C=N/NC(=O)c2ccc(Cl)cc2)ccc1OCC(=O)N1CC(C)OC(C)C1 (configuration not stated) the results were HSF-1 act 55.7*, HSF1 inh 13.0, GAA850 FXN act 0.1 and AHR activator 14.3.
For CCCCc1nnc(NC(=O)CSCc2cc(=O)n3ccsc3n2)s1 the results were HSF-1 act -2.0, HSF1 inh -3.8, GAA850 FXN act -0.3 and AHR activator 9.6.
COc1cc(-c2cc(C(=O)Nc3ccc(O)cc3)c3ccccc3n2)cc(OC)c1OC was read as HSF-1 act -3.8, HSF1 inh -2.7, GAA850 FXN act -3.4 and AHR activator 17.9.
For COc1ccc(C(=O)Nc2ccc(Nc3ccccc3)cc2)cc1[N+](=O)[O-] the results were HSF-1 act 9.8, HSF1 inh 6.2, GAA850 FXN act -0.9 and AHR activator -6.9.
For N#C/C(=C\c1ccc(OCc2ccc(C(=O)O)cc2)cc1)C(=O)N1CCOCC1 the results were HSF-1 act -51.0, HSF1 inh -50.6*, GAA850 FXN act 5.0 and AHR activator 0.7.
O=c1[nH]nc(-c2ccc(NCCCO)c([N+](=O)[O-])c2)c2ccccc12 was read as HSF-1 act -5.8, HSF1 inh -8.1, GAA850 FXN act 2.5 and AHR activator 2.2.
`Cc1ccc(CNC(=O)CSc2nnc(CNC(=O)c3ccc(F)cc3)o2)cc1` gave GAA850 FXN act 0.8.
`CC1CCCCC12NC(=O)N(CC(=O)Nc1ccc3c(c1)OCCCO3)C2=O` (configuration not stated) gave GAA850 FXN act 0.3 and AHR activator 1.6.
CCOC(=O)N1CCN(c2c(-c3ccc(C)cc3)c(=O)c2=O)CC1 was read as HSF-1 act 1.1, HSF1 inh -3.6, GAA850 FXN act 0.7 and AHR activator -4.8.
For C=CCN(CC=C)C(=S)NC(=O)c1ccc(OC)cc1 the results were HSF-1 act 2.0, HSF1 inh -2.1, GAA850 FXN act 1.6 and AHR activator 51.1*.
`Cc1ccc(-c2nc3c4ccccc4ccn3c2Cc2ccccc2)cc1` gave GAA850 FXN act 2.0.
Screening COc1ccc(C(=O)Oc2ccc(C(C)=O)cc2)c(OC)c1 returned HSF-1 act 59.7*, HSF1 inh 24.5, GAA850 FXN act 3.8 and AHR activator 3.7.
For COc1cc(NC(=O)CC(C)C)ccc1NC(=O)c1ccco1 the results were HSF-1 act 53.6*, HSF1 inh 20.1, GAA850 FXN act 3.0 and AHR activator -2.5.
Screening COc1ccc(NC(=O)Nc2cccc(F)c2)c(OC)c1 returned HSF-1 act 10.6, HSF1 inh 2.3, GAA850 FXN act 1.2 and AHR activator -2.6.
Cc1cccc(NC(=S)NNc2cccc(Cl)c2)c1 was read as HSF-1 act 10.4, HSF1 inh 19.2, GAA850 FXN act -2.6 and AHR activator 53.1*.
Screening Cc1cccc(C2(c3cccc(C)c3)CC2C(=O)Nc2ccc([N+](=O)[O-])cc2O)c1 (configuration not stated) returned HSF-1 act 18.2, HSF1 inh 4.5, GAA850 FXN act -8.7 and AHR activator 77.3*.
Screening O=C(Cc1ccccc1)NNc1ccc2ccccc2c1 returned HSF-1 act -67.2, HSF1 inh -63.2*, GAA850 FXN act 2.8 and AHR activator 38.3.
For O=C(c1cnn2c(C(F)F)cc(C3CC3)nc12)N1CCc2ccccc2C1 the results were HSF-1 act 9.0, HSF1 inh 5.8, GAA850 FXN act 5.2 and AHR activator 49.2*.
O=C(Nc1c(-c2cccs2)nc2ccccn12)c1ccc2ccccc2c1 was read as HSF-1 act 14.4, HSF1 inh 0.6 and AHR activator 15.8.
Screening Oc1[nH]c2ccc(Br)cc2c1N=NC(=S)N1CCOCC1 returned HSF-1 act 240.1*, HSF1 inh 235.8, GAA850 FXN act -12.6 and AHR activator 14.5.
For CC(C)c1ccc(OCC(=O)NC(=S)Nc2ccc3c4c(cccc24)CC3)cc1 the results were HSF-1 act 67.9*, HSF1 inh 20.4, GAA850 FXN act 1.2 and AHR activator 2.6.
For O=C(CSc1nc2ccccc2o1)Nc1ccccc1N1CCCCCC1 the results were HSF-1 act 6.8, HSF1 inh 13.2, GAA850 FXN act 2.5 and AHR activator 2.4.
`CCCC(=O)N1CCN(c2nc3ccc(Cl)cc3s2)CC1` gave HSF-1 act -46.1, HSF1 inh -32.5, GAA850 FXN act 1.9 and AHR activator -4.3.
Screening O=c1sc(N2CCN(c3ccc(F)cc3)CC2)nc2ccsc12 returned HSF-1 act 38.9, HSF1 inh 14.2, GAA850 FXN act 5.2 and AHR activator -5.2.
For CCOc1ccccc1NC(=O)c1oc2ccccc2c1NC(=O)C1CC1 the results were HSF-1 act -1.5, HSF1 inh -5.3, GAA850 FXN act 0.4 and AHR activator 39.0.

High-throughput results (PubChem BioAssay)
